From PubChem BioAssay AID504843 (Broad Institute, 2011)
Out of some 1,200 compounds screened, about 360 (30%) were called active. These entries were drawn from the full list. Potency and affinity values are given separately. Values without a mark were called inactive. The rule behind the calls is not given here.

Assay: bacterial growth inhibition, dose response, counter-screen, BacTiter-Glo luminescence, cherry-picked samples (AID 504843);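 note: growth measured after 8 h incubation at 30 °C; 0% = median of sample compound wells and -100% = antibiotic control wells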
Conditions: BacTiter-Glo ATP luminescence; series mostly up to 15 µM; activity change, negative = inhibition: at the top concentration

| Structure (SMILES) | activity change, negative = inhibition |
| --- | --- |
| CCOC(=O)c1c(NC(=O)CSc2n[nH]c(CNc3ccccc3)n2)sc(C)c1C | -30.9% |
| Cc1nn2c(COc3ccc(NC(=O)c4ccccc4Cl)cc3)nnc2c2ccccc12 | 14.4% |
| COc1ccc(NC(=O)c2ccc(Oc3ncccn3)cc2)cc1 | 8.41% |
| COc1ccc(NC(=O)Cn2ncc(Cl)c(Cl)c2=O)cc1S(=O)(=O)N1CCOCC1 | -0.163% |
| CCn1ccnc1CN(C)C(=O)c1cc(COc2ccc(Cl)cc2OC)on1 | 10.2% |
| COc1ccccc1OCCNC(=O)Cc1ccc(S(=O)(=O)N2CCOCC2)s1 | -3.23% |
| CCN(CC(=O)NCc1ccc(F)cc1)CC(=O)Nc1ccc(S(=O)(=O)N2CCCC2)cc1 | -9.6% |
| O=C(CSc1nc(O)c(Cc2ccccc2F)c(=O)[nH]1)N1CCCCCC1 | -21.7% |
| COc1ccc(-c2csc(NC(=O)C3COc4ccccc4O3)n2)cc1OC (centres undefined) | -6.84% |
| COc1ccc2c(c1)c(C(O)CN1CCC(Cc3ccccc3)CC1)c(C)n2C (centres undefined) | 14% |
| Cc1c(Nc2ncnc3c2cnn3-c2ccccc2)c(=O)n(-c2ccccc2)n1C | -0.73% |
| O=C(CN1CCN(c2ccc(O)cc2)CC1)Nc1ccc2c(c1)OCCO2 | 2.96% |
| COc1ccc(S(=O)(=O)N2CCOCC2)cc1NC(=O)c1ccc2c(c1)OCO2 | 10.4% |
| CCOc1ccc(S(=O)(=O)N2CCCCC2)cc1NC(=O)CN1C(=O)NC(CC)(c2ccccc2)C1=O (centres undefined) | -28.2% |
| Cc1cc(C)c(C(N)=O)c(Nc2ccc3c(c2)OCCO3)n1 | 1.39% |
| CCN(CC)CCn1c(=N)n(CC(O)COc2cccc(C)c2)c2ccccc21 (centres undefined) | 13.1% |
| Cc1ccc(CC(=O)NCCS(=O)c2ccc(Cl)cc2)cc1 (centres undefined) | -12.8% |
| O=C(CN1CCN(Cc2ccc(Cl)cc2)CC1)N/N=C/c1c[nH]c2ccccc12 | -7.1% |
| CCOC(=O)[C@H]1[C@H]2COc3ccc(OC)cc3[C@H]2N2C(=O)CN(Cc3ccccc3)C(=O)[C@@]12C | -17.4% |
| O=C(CSc1nccc(=O)[nH]1)c1cc2ccccc2o1 | -2.57% |
| CC(O/N=C/c1ccc(OC(F)F)cc1)C(=O)Nc1cccc(S(=O)(=O)N2CCOCC2)c1 (centres undefined) | -3.95% |
| Cc1ccc(S(=O)(=O)N2CCOCC2)cc1NC(=O)c1cc2ccccc2oc1=O | 5.05% |
| COc1ccc(N2CCN(C3CC(=O)N(c4ccc5c(c4)OCCO5)C3=O)CC2)cc1 (centres undefined) | 15.6% |
| CCOC(=O)C1=C(C)Nc2ncnn2C1c1cc(Br)ccc1F (centres undefined) | -5.34% |
| COC(=O)c1ccc(NC(=O)N2CCC(O)(c3cccnc3)CC2)cc1 | 6.75% |
| CC(=O)Nc1sc(NC(=O)c2ccccc2)nc1-c1cccs1 | -25.9% |
| Cc1ccc(C(=O)Nc2nc(C)c(C(=O)Nc3ccc4c(c3)CCC4)s2)cc1 | 6.16% |

| Structure (SMILES) | activity change, negative = inhibition |
| --- | --- |
| CCCN(C(=O)Cn1c(C(F)(F)F)nc2ccccc21)C1CCS(=O)(=O)C1 (centres undefined) | -1.36% |
| CC(C)=CCC/C(C)=C/CNC(=O)C[C@H]1C[C@H](C(=O)N2CCOCC2)[C@@]2(C)c3[nH]c4ccc(Cl)cc4c3CCN2C1=O | 4.55% |
| CC(=O)CSc1ncnc2sc3c(c12)CCC(C)C3 (centres undefined) | 3.11% |
| CCOCCCNC(=O)c1ccc(Cn2c(=S)[nH]c3c([nH]c4ccc(OC)cc43)c2=O)cc1 | 11.8% |
| CCOC(=O)Cc1c[nH]c2ccc([N+](=O)[O-])cc12 | 23.3% |
| O=C(NCc1ccccc1)c1ccc(F)c(F)c1 | -15.1% |
| O=C(N/C(=C/c1ccccc1)C(=O)N1CCCCC1)c1ccc(Br)o1 | -1.15% |
| O=C(Nc1ccccc1Oc1ccccc1)c1ccc(Br)o1 | -11.8% |
| CN(CC(=O)NCc1cccnc1)S(=O)(=O)c1ccccc1 | -8.64% |
| O=C(CSc1ncnc2nc[nH]c12)c1ccc2ccccc2c1 | 16% |
| O=C1NC(=O)C(c2ccccc2)(c2ccccc2)N1 | 9% |
| CCN(CC)CC(=O)Nc1ccc(C)cc1C(=O)c1ccccc1 | -2.71% |
| COc1cc(OC)cc(C(=O)N(CN2CCCC2=O)c2ccccc2OC)c1 | -10% |
| CC(C)(C)NC(=O)C[C@H]1C[C@H](C(=O)N2CCOCC2)[C@@]2(CCC3CCCC3)c3[nH]c4cc(-c5ccco5)ccc4c3CCN2C1=O | 1.73% |
| CC(C)[C@@H](C(=O)N1CCNCC1)n1cc(CCO)nn1 | 12.5% |
| Cc1nc(N)nc(Cl)c1Cc1ccc(Cl)cc1 | -10.1% |
| COc1cccc(COC(=O)C2CC(=O)N(Cc3ccco3)C2)c1OC (centres undefined) | -0.991% |
| CC(NC(=O)Nc1nccs1)(C(F)(F)F)C(F)(F)F | 8.33% |
| NC(=O)c1ccccc1NC(=O)COc1ccc2c(c1)OCO2 | 3.37% |
| COC(=O)c1cnc(NNS(=O)(=O)c2ccc(C(F)(F)F)cc2)nc1C(F)(F)F | -8.8% |
| COCn1c(-c2cccc(Br)c2)nc2ccccc21 | 1.6% |
| CNC(=O)C1CCN(S(=O)(=O)c2c(C)noc2/C=C/c2cccc(OC)c2)CC1 | 3.27% |
| O=C(c1ccc2nc[nH]c2c1)N1CCN(c2ncc(C(F)(F)F)cc2Cl)CC1 | 0.007% |
| Cc1ccc(NC(=O)c2cccs2)cc1S(=O)(=O)Nc1cccc(Cl)c1 | 7.34% |
| O=C1c2ccccc2CC1Sc1nnc(-c2ccncc2)o1 (centres undefined) | 10.6% |
| CC1=CC(=O)[C@@H](O)[C@@H](c2ccccc2Br)N1C | 15% |
| COc1ccc(NC(=O)CC2(CC(=O)O)CCCC2)cn1 | 7.78% |
